Shown are actives, neighbours in structure and some others; about 14% of the full set was active somewhere.
Marburg entry inh: inhibitors of Marburg virus binding or cell entry; Marburg virus pseudotyped entry inhibition, cell reporter; Potency, µM (titrated, usually from 37.8 µM), for inactives: top-dose activity change, negative = inhibition, hits mostly inhibitors; 300,000 tested, 1.8% active; calls by dose curve; tested in HEK293 cells; note: potency is the fitted concentration of half-maximal effect
HCMV antiviral: human cytomegalovirus inhibition. HFF cells, HCMV-luciferase reporter, 72 h; active compounds read low. activity change, negative = inhibition, % at 57.5 µM. 410,000 tested, 4.5% active. AID 1259415; in the data active = activity change below about -60%; inconclusive = no clear call, values can overlap the other calls; inactive = above about -39%
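After 16 h attachment at 37C, HFF cells received test compound and HCMV-luciferase (1 PFU/cell); reporter luminescence read 72 h later, data normalized against buffer-only and known inhibitor Salinomycin.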
LASV entry inh: Lassa virus entry inhibition; Lassa virus pseudotype entry inhibition, cell reporter; Potency, µM (top dose mostly 37.9 µM), without a hit: top-dose activity change, negative = inhibition, actives largely listed as inhibitors; 300,000 tested, 1.2% active; calls by dose curve; tested in HEK293 cells; note: potency is the fitted concentration of half-maximal effect; nearly all actives have a fitted effect of over 50% in size
HCV inh: blocks hepatitis C virus | Huh7.5.1 HCVcc-Cre infection, luciferase reporter, 44 h | Potency, µM (doses to about 41.8 µM), for inactives: at the top dose activity change, negative = inhibition, actives largely listed as inhibitors | 340,000 tested, 3.4% active | AID 651820; note: potency is the fitted concentration of half-maximal effect
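Compounds are dispensed onto cells plated 4 h earlier at 1,000 per well, with HCVcc-Cre virus (about 0.5 moi) added next. Following 44 h of culture, luminescent signal is measured for 15 sec after 15 min with substrate at room temperature.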
Pf growth 96h: P. falciparum growth inhibition at 96 hour, primary screen for plastid delayed-death inhibitors; P. falciparum luciferase reporter growth, 96 h; AID 504834; 320,000 tested, 6.9% active; Potency, µM (top dose mostly 28.7 µM), for inactives: at the highest dose activity change, negative = inhibition, most hits filed as inhibitors; note: potency is the fitted concentration of half-maximal effect
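Two parasite generations (96 h, 37 C, 5% CO2) of compound exposure in infected erythrocytes (0.05% parasitemia, 2% hematocrit). Luciferase-reporter P. falciparum; decreased luminescence indicates inhibited growth, aimed at apicoplast-acting delayed death.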
Pf growth 48h: P. falciparum growth inhibition at 48 hours (one generation); P. falciparum luciferase growth in erythrocytes, 48 h; Potency, µM (doses to about 28.7 µM), without a hit: at the highest dose activity change, negative = inhibition, actives largely listed as inhibitors; 310,000 tested, 5.9% active; AID 504832; note: potency is the fitted concentration of half-maximal effect
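Parasite viability was followed by luminescence of a genomically integrated firefly luciferase. Cultures held 0.1% parasitemia at 2% hematocrit (final), incubated under 5% CO2 at 37 C.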
The depositor's hits bear a star; [ ] = remark or other dose. Unless noted, calls come from the whole dose curve; as a rule, active = well fitted inhibition curve with a large enough effect; inconclusive = small, poorly fitted or top-dose-only effect, or another doubt; inactive = no such curve, though single readings can be large or run the other way. % is set by controls: 0 for no effect and ±100 for the full control effect.

For Cc1ccc(CNC(=O)Cn2c(-c3cccs3)cc3cc(Cl)ccc32)cc1 the results were HCMV antiviral -15.6 and LASV entry inh 19.1%[46.1 µM].
`COCCNC(=O)CN1C(=O)CCn2nc(-c3cn(C)c4ccccc34)cc21` gave HCMV antiviral 8.9 and LASV entry inh 26.8%[46.1 µM].
CC(Oc1ccc(NC(=O)c2ccco2)cc1)C(=O)N1c2ccccc2CC1C (stereo not drawn) was read as Marburg entry inh -8.1%, HCMV antiviral -37.6, LASV entry inh inconclusive, HCV inh -27.9%, Pf growth 96h 5.22µM* and Pf growth 48h inconclusive.
`NC(=O)c1ccc(-c2noc(-c3ccccc3F)n2)cc1` gave HCMV antiviral 50.5, Pf growth 96h 226.8% and Pf growth 48h 236.5%.
Screening CC(C)Cc1ccc([C@@H](C)C(=O)NS(C)(=O)=O)cc1 returned Pf growth 96h 10.7% and Pf growth 48h -2.0%.
`CC(=O)c1ccc(OC2(C)CCN(Cc3ccc4c(c3)OCCO4)C2)cc1` (stereo not drawn) gave HCMV antiviral 54.4.
CC(C)(C)C1CCC(OCC(O)CN2CCN(Cc3ccccc3)CC2)CC1 (stereo not drawn) was read as HCMV antiviral 0.1, HCV inh 31.6µM*, Pf growth 96h inconclusive and Pf growth 48h inconclusive.
For O=C(NCc1ccccc1)c1nc2ccccc2nc1-c1ccc(F)cc1 the results were HCMV antiviral 18.2.
For Cc1ccccc1-c1nn(-c2ccc(F)cc2F)cc1CNCCN(C)C the results were Marburg entry inh -6.8%[46.1 µM], HCMV antiviral -33.5, LASV entry inh 7.3%, HCV inh -15.6%, Pf growth 96h 13.1µM* and Pf growth 48h inconclusive.
`CCN(CC(=O)Nc1ccccc1C(F)(F)F)C(=O)c1ccccc1Cc1ccccc1` gave Marburg entry inh inconclusive, HCMV antiviral 0.7, LASV entry inh 11.2µM*, HCV inh -16.1%, Pf growth 96h inconclusive and Pf growth 48h inconclusive.
FC(F)(F)c1ccc(-c2nc(-c3ccccc3)oc2NCc2ccccc2)cc1 was read as Marburg entry inh -6.9%[14.2 µM] and LASV entry inh -10.5%[14.3 µM].
For COC(=O)C1=CNC=C(C(=O)OC)C1c1cccc2ccccc12 the results were Marburg entry inh inconclusive, HCMV antiviral -4.7, LASV entry inh -27.9%[46.1 µM], HCV inh -9.5%, Pf growth 96h 6.1% and Pf growth 48h 11.7µM*.
CCN(CC)CC(O)COc1ccccc1C(=O)CCc1ccccc1 (stereo not drawn) was read as Marburg entry inh inconclusive, HCMV antiviral -16.3, LASV entry inh 0.4%, HCV inh -17.6% and Pf growth 48h 1.47µM*.
For CC(=O)c1ccc(NC(=O)CCCSc2nc(-c3ccco3)cc(C(F)(F)F)n2)cc1 the results were Marburg entry inh -20.3%[46.1 µM], HCMV antiviral -6.4 and LASV entry inh 0.3%[46.1 µM].
C/C(=N\NC(=O)c1nn(C)cc1Br)c1ccc(NC(=O)c2ccncc2)cc1 was read as Marburg entry inh inconclusive, HCMV antiviral 66.5, LASV entry inh inconclusive, HCV inh inconclusive, Pf growth 96h 4.15µM* and Pf growth 48h 0.8%.
Screening COc1ccccc1NC(=O)CN(c1ccc([N+](=O)[O-])cc1)S(=O)(=O)c1ccccc1 returned Marburg entry inh inconclusive, HCMV antiviral -3.7, LASV entry inh inconclusive, HCV inh 1.3%, Pf growth 96h 22.6% and Pf growth 48h -27.6%.
CCCC(c1nnnn1Cc1ccco1)N1CCN(C2CCCC2)CC1 (stereo not drawn) was read as Marburg entry inh 9.5%, HCMV antiviral -14.0, LASV entry inh 7.3%, HCV inh -3.6%, Pf growth 96h 11.7µM* and Pf growth 48h -10.5%.
Screening COc1ccc2nc(NC(=O)c3cc(S(=O)(=O)N4CCOCC4)ccc3C)sc2c1 returned Marburg entry inh 2.3%, HCMV antiviral -5.4, LASV entry inh -24.0%, HCV inh 22.4µM* and Pf growth 48h -6.2%.
Screening O=C(COc1ccccc1[N+](=O)[O-])Nc1ccc2oc(=O)ccc2c1 returned HCMV antiviral 8.0, HCV inh 11.6%, Pf growth 96h 3.1% and Pf growth 48h 24.0%.
Screening CCOc1cc(/C=C/C(=O)c2ccc(C)cc2)ccc1OCC(=O)N(C)C returned Marburg entry inh inconclusive, HCMV antiviral -97.3*, LASV entry inh inconclusive, HCV inh inconclusive, Pf growth 96h inconclusive and Pf growth 48h inconclusive.
`Cc1c(C)n(CC(O)CN(CCO)CCO)c2ccccc12` (stereo not drawn) gave Marburg entry inh -14.8%[46.1 µM], HCMV antiviral -16.5, LASV entry inh 6.8%[46.1 µM], HCV inh 15.1%, Pf growth 96h 203.2% and Pf growth 48h -1.0%.
Screening CC(=O)OCC(=O)C1(O)CCC2C3CCC4=CC(=O)CCC4(C)C3(Cl)C(O)CC21C (stereo not drawn) returned Marburg entry inh inconclusive, HCMV antiviral 77.5, LASV entry inh 5.4%[46.1 µM] and HCV inh 9.1%.
For CCC(C)(C)C1CCc2c(sc(N)c2C(N)=O)C1 (stereo not drawn) the results were Marburg entry inh inconclusive, HCMV antiviral -76.0*, LASV entry inh inconclusive, HCV inh inconclusive, Pf growth 96h 0.0% and Pf growth 48h -4.8%.
Screening C=CCn1c(SCC(=O)Nc2ccc3c(c2)CCC3)nc2ccccc2c1=O returned Marburg entry inh -0.1%[46.1 µM], HCMV antiviral -4.3, LASV entry inh -1.1%, HCV inh 11.4%, Pf growth 96h inconclusive and Pf growth 48h 2.8%.
`Cc1noc(C)c1NC(=O)N(C)C[C@@H]1Oc2ccc(NS(=O)(=O)c3c(C)noc3C)cc2C(=O)N([C@H](C)CO)C[C@H]1C` gave HCMV antiviral -36.1 and HCV inh 3.16µM*.
Screening COC(=O)c1nnn(CC(=O)Nc2cc(F)ccc2F)c1C(=O)OC returned Marburg entry inh 4.5%[46.1 µM], HCMV antiviral -109.0* and LASV entry inh -0.9%[46.1 µM].
Screening CC[C@H]1Nc2ccc(NC(=O)OC(C)(C)C)cc2[C@@H](NC(=O)OCc2ccccc2)[C@@H]1C returned HCMV antiviral 30.6.
Fc1ccc(Nc2nc(Oc3ccccc3F)nc(N3CCCC3)n2)cc1 was read as Marburg entry inh inconclusive, HCMV antiviral -32.1, LASV entry inh inconclusive, HCV inh inconclusive and Pf growth 48h 1.47µM*.
Screening NS(=O)(=O)c1ccc(N=Nc2c(O)[nH]c3ccc(C(=O)NCCCn4ccnc4)cc23)cc1 returned LASV entry inh 3.15µM*.
`COc1cccc(C2CC(=O)Nc3c2c(=O)nc2c(C)cccn32)c1OC` (stereo not drawn) gave HCMV antiviral 22.9 and LASV entry inh 1.1%[46.1 µM].
